Source: PubChem BioAssay (EPA / NIEHS)
“And” between values parts separate entries of the source, which are not always exact repeats. Equal values may be shown once. Results filed as inconclusive are left out. The source made the active and inactive calls. How the source made its calls: active means hit-call score of the fitted dose curve at least 0.9, where 1 is the maximum; inconclusive means response in the unintended direction; inactive means score below 0.9.

Molecular target: human Fibroblast Growth Factor Receptor 1 (FGFR1), FGFR1 (gene 2260) (UniProt P11362)
Experiment: NVS_ENZ_hFGFR1: NovaScreen (NVS) Enzymatic Assay for human Fibroblast Growth Factor Receptor 1 (FGFR1) (AID 2283159);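 on AC50: hits lower the signal so potencies describe inhibitors of the kinase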
Experimental: NVS_ENZ_hFGFR1 is a biochemical, single-readout assay that uses extracted gene-proteins in a cell-free assay. Measurements were taken 1 hour after chemical dosing in a 384-well plate.NVS_ENZ_hFGFR1 is one of one assay component(s) measured or calculated from the NVS_ENZ_hFGFR1 assay. It is designed to make measurements of enzyme activity, a form of enzyme reporter, as detected with fluorescence intensity signals by Fluorescence and electrophoretic mobility shift technology.Data from the assay component NVS_ENZ_hFGFR1 was analyzed into 1 assay endpoint. This assay endpoint, NVS_ENZ_hFGFR1, was analyzed in the positive analysis fitting direction relative to DMSO as the negative control and baseline of activity. Using a type of enzyme reporter, loss-of-signal activity can be used to understand changes in the enzymatic activity as they relate to the gene FGFR1. Furthermore, this assay endpoint can be referred to as a primary readout, because this assay has produced multiple assay endpoints where this one serves a enzymatic activity function. To generalize the intended target to other relatable targets, this assay endpoint is annotated to the kinase intended target family, where the subfamily is receptor tyrosine kinase.
Binding assays used specific radioligands (tritiated, iodinated) with non-radioactive competitive displacement ligands in agonist or antagonist protocols (as indicated) and various reference compounds and inhibitors to titrate specific binding to receptors and transporters. Most enzyme assays (CYPs, kinases, phosphatases, proteases, HDACs) used recombinant protein and specific substrates (fluorescence mostly, some colorimetric and radioactive) and inhibitors, followed by a biochemical separation of substrate and product. All assays for the biochemical HTS were initially run in duplicate at a single concentration (10 uM for CYP450 assays and 25 uM for all others). […] Each assay was run with positive and negative controls, and concurrent controls on every plate. The follow-up (secondary) screen tested active chemical-pairs in concentration series, as well as a few additional assays not tested in the primary screen, some selected negative inactives, and several cases re-run in the concentration series for confirmatory purposes.

human Fibroblast Growth Factor Receptor 1 (FGFR1), FGFR1 (gene 2260), sequence (P11362 whole entry, looked up): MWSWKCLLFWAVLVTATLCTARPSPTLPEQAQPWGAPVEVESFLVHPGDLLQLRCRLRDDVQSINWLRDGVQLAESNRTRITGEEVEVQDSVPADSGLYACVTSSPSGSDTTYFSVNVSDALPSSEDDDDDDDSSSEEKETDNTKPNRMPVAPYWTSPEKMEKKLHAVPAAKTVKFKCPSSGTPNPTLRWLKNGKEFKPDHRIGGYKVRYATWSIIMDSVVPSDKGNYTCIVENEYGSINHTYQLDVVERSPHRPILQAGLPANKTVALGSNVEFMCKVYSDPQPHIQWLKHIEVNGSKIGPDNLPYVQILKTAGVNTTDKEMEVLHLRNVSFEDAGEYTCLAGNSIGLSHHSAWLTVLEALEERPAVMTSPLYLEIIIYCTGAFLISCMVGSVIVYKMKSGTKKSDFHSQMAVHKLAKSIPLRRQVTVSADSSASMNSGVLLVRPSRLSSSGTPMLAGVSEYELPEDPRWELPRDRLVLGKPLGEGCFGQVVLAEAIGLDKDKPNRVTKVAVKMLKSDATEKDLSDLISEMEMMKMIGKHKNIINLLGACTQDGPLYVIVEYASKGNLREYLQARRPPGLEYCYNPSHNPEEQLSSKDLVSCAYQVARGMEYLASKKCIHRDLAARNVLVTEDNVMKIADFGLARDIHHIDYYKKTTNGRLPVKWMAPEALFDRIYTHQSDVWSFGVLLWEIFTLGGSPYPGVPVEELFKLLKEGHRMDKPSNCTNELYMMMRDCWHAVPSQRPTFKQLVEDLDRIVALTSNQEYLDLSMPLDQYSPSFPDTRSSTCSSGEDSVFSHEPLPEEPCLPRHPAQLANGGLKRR

Compound | outcome | AC50
Nc1ccc(S(=O)(=O)c2ccc(N)cc2)cc1 | inactive | 
O=C(O)c1ccc2c(c1)nc(C(=O)NC1CCN(C3CC3)CC1)n2Cc1cc(-c2ccc(Cl)s2)on1 | inactive | 
O=[N+]([O-])c1ccc(Cl)cc1 | inactive | 
CCC(C)N(C)C(=O)c1cc2ccccc2c(-c2ccccc2Cl)n1 (stereo not given) | inactive | 
CN1C(=O)N(c2ccccc2Br)Cc2cnc(Nc3ccc4c(c3)OCC(CO)O4)nc21 (stereo not given) |  | 0.0059 µM (active)
[O-]n1ccccc1=S.[O-]n1ccccc1=S.[Zn+2] | inactive | 
O=C(c1ccc(O)cc1O)c1ccc(O)cc1O |  | 25 µM (active)
CCCCCCCC/C=C\CCCCCCCC(=O)OC[C@@H](O)[C@H]1OC[C@H](O)[C@H]1O | inactive | 
NC(=NCCCCCCN=C(N)/N=C(\N)Nc1ccc(Cl)cc1)/N=C(\N)Nc1ccc(Cl)cc1 |  | 11.8 µM (active)
FC(F)(F)C(F)(F)C(F)(F)C(F)(F)C(F)(F)C(F)(F)CCI | inactive | 
O=C(Oc1ccccc1)c1cccc(C(=O)Oc2ccccc2)c1 | inactive | 
Oc1ccc2c(c1)-c1ccccc1C2 |  | 32.7 µM (active)
Cc1oc(-c2ccccc2)nc1CCOc1cccc2c1ccn2CCC(=O)O | inactive | 
Cc1cc(C)c(O)c(C)c1 | inactive | 
Cc1cc(NC(=O)C(=O)O)cc(C)c1Oc1ccc(O)c2c1CCC2 | inactive | 
S=C(S)NCCNC(=S)S.[Mn+2].[S-]C([S-])=NCCN=C([S-])[S-].[Zn+2] |  | 9.75 µM (active) and 926 nM (active) and 5.66 µM (active)
CN(C)C(=O)NC1(c2ccccc2)CCN(CCC[C@]2(c3ccc(Cl)c(Cl)c3)CCCN(C(=O)c3ccccc3)C2)CC1 | inactive | 
CC/C(=C(\c1ccccc1)c1ccc(OCCN(C)C)cc1)c1ccccc1 |  | 33.5 µM (active)
Cc1nc(-c2ccc3c(c2)CCN(CCC2CCC(NC(=O)/C=C/c4ccc(F)cc4)CC2)CC3)no1 (stereo not given) |  | 5.82 µM (active)
N=C(N)c1ccc(OCCCCCOc2ccc(C(=N)N)cc2)cc1 | inactive | 

Compound | outcome | AC50
CCCCCCC(=O)O | inactive | 
CN(C)C(=O)NC1(c2ccccc2)CCN(CC[C@@]2(c3ccc(F)c(F)c3)CN(C(=O)c3ccccc3)CCO2)CC1 | inactive | 
CC(C)=CCC/C(C)=C\CO | inactive | 
Cc1ccc(C(C)(C)C)c(O)c1 | inactive | 
CC[C@H](C)C(=O)O[C@H]1C[C@H](O)C=C2C=C[C@H](C)[C@H](CC[C@@H](O)C[C@@H](O)CC(=O)O)[C@H]21 | inactive | 
CC1=C(/C=C/C(C)=C/C=C/C(C)=C/CO)C(C)(C)CCC1 | inactive | 
O=C(O)c1ccccc1 | inactive | 
Cc1c(-c2cccnc2)c2ccccc2n1CCCCC(=O)O | inactive | 
CCN(CC)CCNc1ccc(CNC=O)c2sc3ccc(OC)cc3c(=O)c12 | inactive | 
CSc1ccc(Oc2ccc(S(N)(=O)=O)cc2CN(C)C)cc1C | inactive | 
Clc1nc(Cl)c(Cl)c(Cl)c1Cl | inactive | 
c1cc(-c2ccncc2)ccn1 | inactive | 
CC(C)(c1ccc(O)cc1)c1ccc(O)cc1 | inactive | 
O=C(O)c1cccc(Oc2ccccc2)c1 | inactive | 
CCCCC(CC)COC(=O)CCCCC(=O)OCc1ccccc1 (stereo not given) | inactive | 
Nc1cccc2c(N)cccc12 | inactive | 
Cc1ncc([C@@H](CCCCCCc2ccc3c(n2)NCCC3)CC(=O)O)cn1 | inactive | 
NC(=O)N(O)[C@@H]1C=C[C@H](Oc2cccc(Oc3ccc(F)cc3)c2)C1 | inactive | 
CCc1cccc(CC)c1N | inactive | 
COc1ccc(OC(F)(F)F)cc1CN[C@H]1CCCN[C@H]1c1ccccc1 | inactive | 
